Data taken from PubChem BioAssay (EPA / NIEHS).
“And” between values parts separate entries of the source, which are not always exact repeats. Identical values can stand only once. Records with an inconclusive call do not appear. Where a structure was tested more than once in an assay, its records may differ in their call. The source made the active and inactive calls. The calls were made as follows, unless noted: active = hit-call score of the fitted dose curve at least 0.9, where 1 is the maximum; inactive = score below 0.9.

Key:
[1] = biological target: Glucocorticoid receptor (Homo sapiens) (UniProt P04150); assay: ATG_GR_TRANS: Attagene TRANS-FACTORIAL HepG2 Assay for human Glucocorticoid Receptor (GR) (AID 2282978; active = hit-call score of the fitted dose curve at least 0.9, where 1 is the maximum;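 also: activators score as hits since higher reporter transcript over DMSO is fitted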); details: HepG2 Attagene TRANS GR reporter, mRNA transcription
Sequence of Glucocorticoid receptor (Homo sapiens) (P04150 whole entry, looked up, the tested form may be a part): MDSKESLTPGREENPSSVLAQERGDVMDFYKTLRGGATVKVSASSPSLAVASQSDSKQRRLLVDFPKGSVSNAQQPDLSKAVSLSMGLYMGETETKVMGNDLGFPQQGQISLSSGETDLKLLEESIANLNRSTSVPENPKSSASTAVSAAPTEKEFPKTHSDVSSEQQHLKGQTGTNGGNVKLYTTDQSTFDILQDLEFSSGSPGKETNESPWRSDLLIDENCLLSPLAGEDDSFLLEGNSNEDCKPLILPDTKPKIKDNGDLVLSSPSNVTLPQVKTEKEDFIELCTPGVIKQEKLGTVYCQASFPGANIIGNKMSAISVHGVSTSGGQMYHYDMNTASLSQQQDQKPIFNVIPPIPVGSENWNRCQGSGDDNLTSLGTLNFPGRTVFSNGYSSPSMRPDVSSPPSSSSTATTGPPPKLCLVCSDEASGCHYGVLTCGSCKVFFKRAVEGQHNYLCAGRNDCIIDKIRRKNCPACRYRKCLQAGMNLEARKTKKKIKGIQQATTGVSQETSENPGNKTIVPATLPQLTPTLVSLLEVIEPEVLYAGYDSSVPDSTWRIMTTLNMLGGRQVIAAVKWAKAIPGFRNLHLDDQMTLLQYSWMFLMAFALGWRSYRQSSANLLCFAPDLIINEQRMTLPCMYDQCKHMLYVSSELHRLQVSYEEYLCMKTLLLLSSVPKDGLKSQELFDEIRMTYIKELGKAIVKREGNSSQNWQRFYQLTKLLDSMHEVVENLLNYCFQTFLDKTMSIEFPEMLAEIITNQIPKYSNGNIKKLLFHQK
Method in brief: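 Transient MRTU transfection of HepG2 (GAL4-UAS reporters, exogenous NR-GAL4 chimeras), 24 h dosing. Readout: reporter transcript via RT-PCR + capillary electrophoresis fluorescence. Positive direction vs DMSO baseline.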

[2] = biological target: Bile acid receptor (Homo sapiens) (UniProt Q96RI1); assay: ATG_FXR_TRANS: Attagene TRANS-FACTORIAL HepG2 Assay for Farnesoid X Receptor (FXR) (AID 2282979; active = hit-call score of the fitted dose curve at least 0.9, where 1 is the maximum;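 also: hits raise reporter mRNA above DMSO so AC50 marks FXR activation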); details: HepG2 Attagene TRANS FXR-GAL4 reporter transcription
Sequence of Bile acid receptor (Homo sapiens) (Q96RI1 whole entry, looked up, the tested form may be a part): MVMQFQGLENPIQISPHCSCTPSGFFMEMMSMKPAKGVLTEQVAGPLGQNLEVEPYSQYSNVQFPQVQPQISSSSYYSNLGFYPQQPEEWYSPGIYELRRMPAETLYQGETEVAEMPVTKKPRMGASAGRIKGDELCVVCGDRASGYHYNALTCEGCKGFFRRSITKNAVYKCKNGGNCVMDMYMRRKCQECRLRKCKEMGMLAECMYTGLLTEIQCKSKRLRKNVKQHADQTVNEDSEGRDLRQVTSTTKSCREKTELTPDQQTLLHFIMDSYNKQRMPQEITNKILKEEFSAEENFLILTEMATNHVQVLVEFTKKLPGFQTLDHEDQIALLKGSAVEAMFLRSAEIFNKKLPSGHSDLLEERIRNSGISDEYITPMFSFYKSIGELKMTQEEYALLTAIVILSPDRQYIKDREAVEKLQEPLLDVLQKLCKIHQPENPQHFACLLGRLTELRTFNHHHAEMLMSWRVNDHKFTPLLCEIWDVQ
Method in brief: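 HepG2 cells were transiently transfected with GAL4-UAS reporters driven by chimeric NR-Gal4 proteins and dosed for 24 h. Reporter mRNA was quantified by RT-PCR, fluorescent labelling, HpaI digestion and capillary electrophoresis, with gain of signal scored versus DMSO.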

[3] = biological target: Oxysterols receptor LXR-beta (Homo sapiens) (UniProt P55055); assay: ATG_LXRb_TRANS: Attagene TRANS-FACTORIAL HepG2 Assay for human Liver X Receptor beta (LXRb) (AID 2282981; active = hit-call score of the fitted dose curve at least 0.9, where 1 is the maximum); details: HepG2 Attagene TRANS GAL4-LXRb reporter, mRNA
Sequence of Oxysterols receptor LXR-beta (Homo sapiens) (P55055 whole entry, looked up, the tested form may be a part): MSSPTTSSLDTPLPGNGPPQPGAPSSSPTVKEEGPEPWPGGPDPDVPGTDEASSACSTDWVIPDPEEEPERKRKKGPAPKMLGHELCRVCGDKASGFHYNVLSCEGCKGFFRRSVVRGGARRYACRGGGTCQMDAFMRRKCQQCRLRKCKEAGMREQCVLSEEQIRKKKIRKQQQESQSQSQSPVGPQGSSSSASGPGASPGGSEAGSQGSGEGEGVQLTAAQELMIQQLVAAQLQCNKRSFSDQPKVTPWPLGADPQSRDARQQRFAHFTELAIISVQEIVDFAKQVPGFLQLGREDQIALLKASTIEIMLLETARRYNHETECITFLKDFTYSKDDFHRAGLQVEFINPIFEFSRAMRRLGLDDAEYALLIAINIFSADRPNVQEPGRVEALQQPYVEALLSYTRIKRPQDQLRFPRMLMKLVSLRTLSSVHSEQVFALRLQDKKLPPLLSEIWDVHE
Method in brief: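 After 24 h of chemical treatment, transfected HepG2 cells yield total RNA; reporter cDNA is PCR-amplified, FAM-labelled, HpaI-cut and run on capillary electrophoresis. Signal reflects chimeric LXRb-Gal4 activity on GAL4-UAS reporters.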

[4] = ATG_M_06_TRANS: Attagene TRANS-FACTORIAL HepG2 Assay for M06 Transcription Factor (Internal Marker) (AID 2282983; active = hit-call score of the fitted dose curve at least 0.9, where 1 is the maximum); details: HepG2 Attagene TRANS M06 internal marker reporter
Method in brief: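 mRNA levels of a reporter transcript, quantified as FAM fluorescence on capillary electrophoresis, served as readout. HepG2 cells expressing exogenous GAL4-chimera reporter constructs were exposed for 24 h. Gain of signal over DMSO was evaluated.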

[5] = ATG_M_32_TRANS: Attagene TRANS-FACTORIAL HepG2 Assay for M32 Transcription Factor (Internal Marker) (AID 2282984; active = hit-call score of the fitted dose curve at least 0.9, where 1 is the maximum;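 also: transcript level of a background control reporter unit measured by RT-PCR and capillary electrophoresis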); details: HepG2 Attagene TRANS M32 internal marker reporter
Method in brief: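 Cell-based TRANS-format assay in HepG2: exogenous chimeric GAL4 reporter units transiently expressed, compounds applied 24 h. Reporter mRNA detected by RT-PCR plus capillary electrophoresis; this readout is an internal background marker.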

[6] = biological target: Nuclear receptor subfamily 4 group A member 2 (Homo sapiens) (UniProt P43354); assay: ATG_NURR1_TRANS: Attagene TRANS-FACTORIAL HepG2 Assay for human Nuclear Receptor Related Protein 1 (NURR1) (AID 2282985; active = hit-call score of the fitted dose curve at least 0.9, where 1 is the maximum); details: HepG2 Attagene TRANS reporter, mRNA readout
Sequence of Nuclear receptor subfamily 4 group A member 2 (Homo sapiens) (P43354 whole entry, looked up, the tested form may be a part): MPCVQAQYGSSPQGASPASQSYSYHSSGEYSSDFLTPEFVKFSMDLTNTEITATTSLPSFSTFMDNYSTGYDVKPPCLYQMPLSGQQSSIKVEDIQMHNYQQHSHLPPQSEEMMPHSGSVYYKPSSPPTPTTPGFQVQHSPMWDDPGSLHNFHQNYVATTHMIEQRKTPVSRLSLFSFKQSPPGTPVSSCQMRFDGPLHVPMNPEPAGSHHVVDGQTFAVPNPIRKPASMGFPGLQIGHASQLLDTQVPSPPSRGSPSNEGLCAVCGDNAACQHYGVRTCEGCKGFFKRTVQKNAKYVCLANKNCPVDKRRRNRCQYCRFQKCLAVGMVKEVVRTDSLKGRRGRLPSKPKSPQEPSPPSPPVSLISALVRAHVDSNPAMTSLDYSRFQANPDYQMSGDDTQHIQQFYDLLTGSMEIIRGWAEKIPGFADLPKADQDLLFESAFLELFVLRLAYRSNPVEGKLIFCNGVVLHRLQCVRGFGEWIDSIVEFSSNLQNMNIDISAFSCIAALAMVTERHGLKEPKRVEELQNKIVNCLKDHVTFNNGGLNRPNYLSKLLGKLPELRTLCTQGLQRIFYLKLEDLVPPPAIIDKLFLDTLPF
Method in brief: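 Measures transcriptional activation by an exogenous NR-Gal4 chimera in transfected HepG2 liver cells. After 24 h, reporter RNA is reverse-transcribed, amplified and resolved by capillary electrophoresis; DMSO defines baseline.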

[7] = biological target: Transcriptional activator Myb (Homo sapiens) (UniProt P10242); assay: ATG_Myb_CIS: Attagene CIS-FACTORIAL HepG2 Assay for human Myeloblastosis (Myb) Proto-Oncogene Transcription Factor (AID 2282986); details: HepG2 Attagene CIS-FACTORIAL Myb reporter transcription; actives raise or lower the signal
Sequence of Transcriptional activator Myb (Homo sapiens) (P10242 whole entry, looked up): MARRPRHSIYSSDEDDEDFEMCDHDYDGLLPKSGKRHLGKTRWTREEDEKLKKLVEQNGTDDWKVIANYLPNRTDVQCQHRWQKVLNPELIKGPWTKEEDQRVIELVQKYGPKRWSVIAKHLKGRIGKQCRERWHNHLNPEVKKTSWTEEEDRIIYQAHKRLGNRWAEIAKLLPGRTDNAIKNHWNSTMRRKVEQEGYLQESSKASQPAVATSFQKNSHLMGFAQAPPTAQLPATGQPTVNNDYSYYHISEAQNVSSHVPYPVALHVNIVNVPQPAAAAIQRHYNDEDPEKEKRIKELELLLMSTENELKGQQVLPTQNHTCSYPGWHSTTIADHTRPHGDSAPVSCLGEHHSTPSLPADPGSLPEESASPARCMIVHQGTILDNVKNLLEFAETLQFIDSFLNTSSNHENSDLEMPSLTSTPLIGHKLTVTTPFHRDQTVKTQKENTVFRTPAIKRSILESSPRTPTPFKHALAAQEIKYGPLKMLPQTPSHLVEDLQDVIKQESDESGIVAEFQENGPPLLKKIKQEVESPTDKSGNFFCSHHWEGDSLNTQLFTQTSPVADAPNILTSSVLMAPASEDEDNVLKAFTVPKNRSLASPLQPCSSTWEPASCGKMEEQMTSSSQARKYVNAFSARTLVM
Method in brief: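 HepG2, transient MRTU transfection (cis-element promoters, endogenous TF activity), 24 h compound exposure. Readout: reporter mRNA via RT-PCR, 6-FAM labeling, HpaI digest, capillary electrophoresis. Gain/loss fit vs DMSO.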

[8] = biological target: Nuclear respiratory factor 1 (Homo sapiens) (UniProt Q16656); assay: ATG_NRF1_CIS: Attagene CIS-FACTORIAL HepG2 Assay for human Nuclear Respiratory Factor 1 (NRF1) Orphan Gene (AID 2282987); details: HepG2 NRF1 cis-element reporter, Attagene multiplex; actives raise or lower the signal
Sequence of Nuclear respiratory factor 1 (Homo sapiens) (Q16656 whole entry, looked up): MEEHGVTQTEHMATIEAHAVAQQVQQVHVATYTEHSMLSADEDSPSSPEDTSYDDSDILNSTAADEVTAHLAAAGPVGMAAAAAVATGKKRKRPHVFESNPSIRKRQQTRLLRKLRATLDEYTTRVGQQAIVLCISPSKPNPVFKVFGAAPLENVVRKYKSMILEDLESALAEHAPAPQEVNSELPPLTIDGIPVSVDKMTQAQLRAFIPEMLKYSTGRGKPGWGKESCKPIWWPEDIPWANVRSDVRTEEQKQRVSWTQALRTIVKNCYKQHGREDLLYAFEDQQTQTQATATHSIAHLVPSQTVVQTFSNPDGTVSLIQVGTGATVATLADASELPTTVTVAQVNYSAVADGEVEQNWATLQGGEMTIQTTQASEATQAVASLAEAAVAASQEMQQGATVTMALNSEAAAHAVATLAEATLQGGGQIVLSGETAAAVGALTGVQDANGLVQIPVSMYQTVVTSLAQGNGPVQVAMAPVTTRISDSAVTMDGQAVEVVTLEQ
Method in brief: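 Endogenous NRF1-driven reporter transcription measured in transiently transfected human HepG2 liver cells. Readout: reporter mRNA by RT-PCR and capillary electrophoresis with fluorescence detection, 24 h post-dosing. Gain or loss of signal fitted relative to DMSO baseline.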

[9] = biological target: Myc proto-oncogene protein (Homo sapiens) (UniProt P01106); assay: ATG_Myc_CIS: Attagene CIS-FACTORIAL HepG2 Assay for human Myelocytomatosis (Myc) Proto-Oncogene Transcription Factor (AID 2282990); details: HepG2, Attagene cis-reporter transcription factor activity; actives raise or lower the signal
Sequence of Myc proto-oncogene protein (Homo sapiens) (P01106 whole entry, looked up, the tested form may be a part): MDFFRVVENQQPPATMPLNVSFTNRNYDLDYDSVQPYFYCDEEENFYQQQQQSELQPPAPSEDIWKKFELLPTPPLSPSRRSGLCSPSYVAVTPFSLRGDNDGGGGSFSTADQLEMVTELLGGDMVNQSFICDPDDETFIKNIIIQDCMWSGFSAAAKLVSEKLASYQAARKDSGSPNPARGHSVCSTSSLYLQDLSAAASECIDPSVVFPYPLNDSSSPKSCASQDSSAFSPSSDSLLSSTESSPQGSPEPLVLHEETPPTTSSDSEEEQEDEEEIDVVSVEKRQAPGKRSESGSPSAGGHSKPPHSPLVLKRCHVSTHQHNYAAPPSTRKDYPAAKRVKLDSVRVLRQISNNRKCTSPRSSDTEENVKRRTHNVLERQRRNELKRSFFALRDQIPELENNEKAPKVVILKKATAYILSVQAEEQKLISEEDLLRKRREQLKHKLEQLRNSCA
Method in brief: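 After 24 h chemical treatment of HepG2 cells carrying multiplexed cis-regulated reporter constructs, reporter transcripts quantified by RT-PCR and capillary electrophoresis of fluorescent fragments. Gain or loss fitted against DMSO baseline.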

[10] = ATG_NF_kB_CIS: Attagene CIS-FACTORIAL HepG2 Assay for human Nuclear Factor Kappa B (NF-kB) (AID 2282991); details: HepG2 Attagene cis-factorial NF-kB reporter mRNA; actives raise or lower the signal
Method in brief: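 Read-out: reporter transcript levels quantified by RT-PCR plus capillary electrophoresis of 6-FAM-labelled, HpaI-cut fragments. Transfected HepG2 cells, 24 h compound exposure, endogenous NF-kB-driven cis element; gain or loss scored versus DMSO.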

[11] = ATG_NRF2_ARE_CIS: Attagene CIS-FACTORIAL HepG2 Assay for human Nuclear Factor Erythroid 2 Related Factor 2 (NFR2) response to Antioxidant Response Elements (ARE) (AID 2282992); details: HepG2 Attagene ARE/NRF2 reporter, transcription factor activity; actives raise or lower the signal
Method in brief: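 Endogenous transcription factor activity read out as reporter transcript levels (RT-PCR plus capillary electrophoresis, fluorescence) in transiently transfected HepG2 cells. Measured at 24 h after dosing; gain or loss of signal fitted versus DMSO.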

[12] = biological target: Cellular tumor antigen p53 (Homo sapiens) (UniProt P04637); assay: ATG_p53_CIS: Attagene CIS-FACTORIAL HepG2 Assay for human p53 Transcription Factor (AID 2282994); details: HepG2 p53 cis-element reporter, Attagene mRNA; actives raise or lower the signal
Sequence of Cellular tumor antigen p53 (Homo sapiens) (P04637 whole entry, looked up): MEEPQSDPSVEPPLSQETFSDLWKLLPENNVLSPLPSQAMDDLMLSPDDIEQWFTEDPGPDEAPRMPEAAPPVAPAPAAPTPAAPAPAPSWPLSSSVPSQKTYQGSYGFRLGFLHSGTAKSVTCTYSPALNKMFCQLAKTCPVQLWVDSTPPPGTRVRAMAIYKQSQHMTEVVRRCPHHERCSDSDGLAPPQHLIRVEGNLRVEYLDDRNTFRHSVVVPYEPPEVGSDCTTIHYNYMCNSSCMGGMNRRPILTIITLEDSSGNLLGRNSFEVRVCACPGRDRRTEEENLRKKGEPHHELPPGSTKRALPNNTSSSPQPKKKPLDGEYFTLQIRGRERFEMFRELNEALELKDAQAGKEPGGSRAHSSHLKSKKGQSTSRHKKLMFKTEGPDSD
Method in brief: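 Endogenous p53 activity read in transiently transfected HepG2 from a cis-element-driven reporter transcript after 24 h exposure. RNA reverse-transcribed, PCR-amplified, fluorescently labelled and sized by capillary electrophoresis; gain or loss fitted against DMSO baseline.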

[13] = BSK_3C_TissueFactor: BioMAP Diversity Plus: 3C Assay for Tissue Factor Biomarker Activity (AID 2282997); details: BioMAP 3C HUVEC, tissue factor biomarker readout; actives raise or lower the signal
Method in brief: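 Tissue Factor measured by ELISA, 24 h after treatment of primary HUVEC in the BioMAP 3C setting.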

[14] = BSK_3C_uPAR: BioMAP Diversity Plus: 3C Assay for Urokinase-type plasminogen activator receptor (uPAR) Biomarker Activity (AID 2282998); details: BioMAP 3C HUVEC, uPAR biomarker ELISA; actives raise or lower the signal
Method in brief: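 Human umbilical vein endothelial primary cells were exposed to test chemical for 24 h. Cell-surface uPAR was then quantified by ELISA, and responses were fitted bidirectionally against DMSO as negative control and baseline.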

[15] = BSK_3C_VCAM1: BioMAP Diversity Plus: 3C Assay for Vascular cell adhesion molecule 1 (VCAM1) Biomarker Activity (AID 2282999); details: BioMAP 3C HUVEC, VCAM1 ELISA, cytokine-stimulated; actives raise or lower the signal
Method in brief: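 Activity fitted in both directions relative to DMSO, with ELISA measurement of the surface marker on primary HUVEC (3C) at 24 h post-treatment; parallel SRB staining (0.1% SRB, TCA-fixed, 560 nm) flagged overt cytotoxicity.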

[16] = biological target: Oxysterols receptor LXR-alpha (Homo sapiens) (UniProt Q13133); assay: ATG_LXRa_TRANS: Attagene TRANS-FACTORIAL HepG2 Assay for human Liver X Receptor alpha (LXRa) (AID 2282980; active = hit-call score of the fitted dose curve at least 0.9, where 1 is the maximum); details: HepG2 Attagene TRANS reporter, LXRa transactivation
Method in brief: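 HepG2 cells transiently transfected with GAL4-UAS reporter units for chimeric NR-Gal4 proteins, exposed to chemicals for 24 h. Reporter mRNA quantified by RT-PCR and capillary electrophoresis; gain of signal fitted relative to DMSO.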

[17] = biological target: Hepatocyte nuclear factor 4-alpha (Homo sapiens) (UniProt P41235); assay: ATG_HNF4a_TRANS: Attagene TRANS-FACTORIAL HepG2 Assay for human Hepatocyte Nuclear Factor 4 alpha (HNF4a) (AID 2282982; active = hit-call score of the fitted dose curve at least 0.9, where 1 is the maximum); details: HepG2 HNF4a transactivation reporter, mRNA readout
Sequence of Hepatocyte nuclear factor 4-alpha (Homo sapiens) (P41235 whole entry, looked up): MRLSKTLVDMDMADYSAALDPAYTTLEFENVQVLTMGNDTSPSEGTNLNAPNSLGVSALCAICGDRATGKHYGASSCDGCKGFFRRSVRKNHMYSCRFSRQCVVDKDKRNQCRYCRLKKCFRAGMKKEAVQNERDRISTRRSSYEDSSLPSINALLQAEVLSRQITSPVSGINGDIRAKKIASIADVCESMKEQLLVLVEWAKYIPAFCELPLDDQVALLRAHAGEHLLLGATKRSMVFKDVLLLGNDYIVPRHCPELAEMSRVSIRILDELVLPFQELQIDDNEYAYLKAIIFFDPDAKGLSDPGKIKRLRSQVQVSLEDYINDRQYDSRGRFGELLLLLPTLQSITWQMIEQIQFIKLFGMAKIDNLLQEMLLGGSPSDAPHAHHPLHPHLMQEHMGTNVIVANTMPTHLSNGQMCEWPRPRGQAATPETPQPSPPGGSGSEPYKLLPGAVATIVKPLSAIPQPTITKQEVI
Method in brief: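 Multiplexed reporter assay: transfected HepG2, 24 h exposure, total RNA → oligo(dT) RT → PCR → 6-FAM extension → HpaI digest → CE fluorescence. DMSO = negative control.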

[18] = ATG_NFI_CIS: Attagene CIS-FACTORIAL HepG2 Assay for human Nuclear Factor I (NFI) (AID 2282989); details: HepG2 cis-regulatory reporter, NFI response element transcription; actives raise or lower the signal
Method in brief: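 HepG2 cells transiently transfected with cis-element-driven multiplexed reporter transcription units, dosed for 24 h. Reporter mRNA quantified by RT-PCR, fluorescent labelling, HpaI digestion and capillary electrophoresis; bidirectional fit versus DMSO baseline.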

[19] = ATG_Oct_MLP_CIS: Attagene CIS-FACTORIAL HepG2 Assay for human Octamer-Binding Transcription Factor (Oct) (AID 2282993); details: HepG2 Attagene cis-factorial Oct reporter, mRNA; actives raise or lower the signal
Method in brief: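 HepG2 cells transiently transfected with cis-promoter-driven multiplexed reporter transcription units, dosed for 24 h. Reporter mRNA quantified by RT-PCR, fluorescent labelling, HpaI digestion and capillary electrophoresis; bidirectional fits versus DMSO baseline.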

Measured: AC50

CCCCCCCCC(F)(F)C(F)(F)C(F)(F)C(F)(F)C(F)(F)C(F)(F)F
not listed: [16] | [17] | [18] | [19]
inactive: all other assays above

O=C(CC(=O)C(F)(F)C(F)(F)F)C(F)(F)F
active: [10] 150 µM | [11] 94.6 µM and 109 µM | [12] 112 µM
inactive: [1] | [2] | [16] | [3] | [4] | [5] | [6] | [7] | [8] | [9] | [10] | [12] | [13] | [14] | [15]

CO[Si](OC)(c1ccccc1)c1ccccc1
active: [14] 34.8 µM | [15] 36.7 µM
not listed: [3] | [4] | [6] | [9] | [16] | [18] | [19]
inactive: all other assays above
